# Data published in the supplement of paper PMC6555819.
# Assays:
# Assay in all cases: PBM binding z-score (relative to random genomic background probes); higher = stronger binding; sequences stand for … in GC…GCGATTGACAGCGTAGAATGAAGG
# [1] = test system: PPARg:RXRa DBDmut IVT, anti-RXR (DBD mutation: RXRa K156A/R161A, NR concentration 270 nM, RXRa partner concentration 90 nM)
# How it was run: (§1)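 Ligand-free nuclear receptor dimers were applied to custom Agilent 4×180K protein-binding microarrays whose double-stranded probes carried direct-repeat seeds, single-nucleotide variants, half-site ablations and random human genomic background sequences in 34-nt variable regions. Incubation lasted 1 h. Binding z-scores were computed against the random background probes from regression-normalized fluorescence.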
# [2] = test system: PPARg:RXRa IVT, anti-PPARg (NR concentration 270 nM, RXRa partner concentration 90 nM)
# How it was run: as §1
# [3] = test system: PPARg DBDmut:RXRa IVT, anti-PPARg (DBD mutation: PPARg1 K132A/R137A, NR concentration 270 nM, RXRa partner concentration 90 nM)
# How it was run: as §1
# [4] = test system: PPARg DBDmut IVT, anti-PPARg (DBD mutation: PPARg1 K132A/R137A, NR concentration 270 nM)
# How it was run: as §1
# [5] = test system: PPARg homodimer (NR concentration 180 nM)
# How it was run: as §1
# [6] = test system: PXR:RXRa (NR concentration 270 nM, RXRa partner concentration 90 nM)
# How it was run: as §1
# [7] = test system: PXR homodimer (NR concentration 270 nM)
# How it was run: as §1
# [8] = test system: RARa:RXR (NR concentration 270 nM, RXRa partner concentration 90 nM)
# How it was run: as §1
# [9] = test system: RARa homodimer (NR concentration 270 nM)
# How it was run: as §1
# [10] = test system: RARb:RXRa (NR concentration 270 nM, RXRa partner concentration 90 nM)
# How it was run: as §1
# [11] = test system: RARb homodimer (NR concentration 270 nM)
# How it was run: as §1
# [12] = test system: RARg:RXRa (NR concentration 270 nM, RXRa partner concentration 90 nM)
# How it was run: as §1
# [13] = test system: RARg homodimer (NR concentration 270 nM)
# How it was run: as §1
# [14] = test system: RXRa DBDmut IVT, anti-RXR (DBD mutation: RXRa K156A/R161A, NR concentration 90 nM)
# How it was run: as §1
# [15] = test system: RXRa homodimer (NR concentration 180 nM)
# How it was run: as §1
# [16] = test system: THRa:RXRa (NR concentration 90 nM, RXRa partner concentration 90 nM)
# How it was run: as §1
# [17] = test system: THRa homodimer (NR concentration 90 nM)
# How it was run: as §1
# [18] = test system: VDR homodimer (NR concentration 270 nM)
# How it was run: as §1
Sequence,PBM binding z-score [1],PBM binding z-score [2],PBM binding z-score [3],PBM binding z-score [4],PBM binding z-score [5],PBM binding z-score [6],PBM binding z-score [7],PBM binding z-score [8],PBM binding z-score [9],PBM binding z-score [10],PBM binding z-score [11],PBM binding z-score [12],PBM binding z-score [13],PBM binding z-score [14],PBM binding z-score [15],PBM binding z-score [16],PBM binding z-score [17],PBM binding z-score [18]
TCTAGTTGGTCACGTAGGTCACACACGACGGGTA,2.33,3.55,1.17,0.772,2.46,2.27,0.538,2.84,0.979,3.26,3.66,3.36,3.67,1.06,2.91,2.39,1.04,1.22
CTGCCAAGGTGAACAAGGTCGTTGATTACTATTC,2.22,2.18,-0.417,-1,0.571,2.35,1.73,1.9,-0.469,2.08,2,1.66,1.29,1.04,1.58,3.07,1.67,1.56
TCTAGCAGGCCAGAGGGGCACTCAAGAGGTACGG,0.959,-0.0435,-0.531,-0.834,-0.877,-0.511,-0.673,-0.329,-0.905,0.329,0.611,0.104,0.165,-0.0321,0.357,-0.399,-0.898,-0.703
AGAACGAGGCCACGCTGAGTTGATAGCAGAGTAG,3.08,2.31,0.24,0.0825,-0.457,-0.0371,-0.451,-0.283,-0.379,1.17,0.176,0.764,1.22,0.267,0.15,1.02,-0.00748,0.389
TCTTGTAGATCAACAGGAGGTTATGAAAGATCGA,1.42,0.582,0.881,1.46,-0.255,0.762,-0.367,0.694,-0.449,0.283,0.222,0.765,0.211,0.368,0.889,0.76,-0.681,-0.167
ATCTCTAGGTAACAAGTTCAGTGAAAGAGAGGAC,3.46,3.2,1.03,1.64,1.58,1.71,2.41,0.933,1.19,1.85,1.78,1.52,1.61,1.06,0.955,1.68,0.986,3.36
ACTATTAGTAGAGACGAGGGCAACCGATAGGTTG,-0.0666,0.751,1.1,0.293,0.251,0.541,0.137,0.421,0.262,0.97,0.968,0.616,0.804,0.392,0.661,0.934,0.11,0.675
GGAACAAGGGCATTCGAGTTGATAGCATGGCGAT,2.21,1.65,-0.248,-0.286,0.614,3.18,0.975,0.884,0.198,2.02,1.12,1.21,1.36,2.48,0.917,3.16,-0.205,2.39
ACTTACGCGTCAACGAGGTTATAGCACGCGTATA,-0.0489,0.00944,0.527,-0.0395,0.374,1.04,-0.0402,1.15,0.181,0.516,0.406,0.413,0.22,0.579,1.09,1.52,0.379,0.536
CCTACTGGGCCAAACAGGTCATTGATGCCGATAA,4.31,3.92,0.0161,-0.301,1.42,1.37,0.801,1.71,0.102,1.68,2.13,1.56,1.36,0.175,1.38,1.39,0.0902,1.53
GCTTACGGGTCAAAGGTGATAGCATGAATAGAAT,5.42,5.3,1.11,0.857,2.81,4.78,-0.0532,6.93,0.406,4.09,2.94,5.62,4.21,2.43,7.79,3.15,-0.0269,1.07
ATACCAAGCTGATCGTGAGGTCGTTGATACTAAC,-0.185,0.0581,0.404,0.536,0.45,1.49,1.06,1.26,0.317,0.454,1.07,0.355,0.15,0.629,0.837,2.12,1.76,2.35
CCTACTGGCCCAAGGTCATTGATCAGTCAAAGCA,-0.104,1.17,-0.998,-0.271,2.64,3.52,1.68,3.36,0.651,3.4,3.58,3.48,2.65,1.58,3.16,3.57,2.81,2.79
GCTGCTAGATCAGGTTGGTCAGCTAACGGGTACG,-0.422,-0.787,-0.302,-0.87,-0.314,-0.686,-0.557,-0.344,-1.48,-0.392,-0.151,-0.607,-0.66,-0.411,-0.416,-0.611,-0.864,0.19
TCTGCTAGGTGAGTTGGTCAGCTAACGAGCTGCC,1.24,1.52,0.145,-0.743,-1.59,-0.323,-0.828,-0.314,-1.28,0.429,-0.359,-0.346,-0.369,-0.485,-0.331,-0.346,-0.955,-0.985
